Source: PubChem BioAssay AID1863 (Southern Research Specialized Biocontainment Screening …, 2009)
Where “and” joins values, the source holds several entries; their conditions need not be identical. Identical values can stand only once. About 480 (0.16%) of roughly 300,000 compounds were called active.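 The calls were made as follows: active = inhibition over 29.93%, a cutoff 3 SD above the screen mean, later confirmed by dose response; inconclusive = inhibition over 29.93% but no dose response follow-up; inactive = inhibition at most 29.93% or unconfirmed.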 The list is a sample of the results. Measured potencies and affinities stand elsewhere.

experiment: inhibitors of PhoP regulon expression, primary screen, Salmonella Typhimurium, GFP reporter (AID 1863);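 also: 0% = low Mg2+ inducing control and 100% = high Mg2+ repressing control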; settings: S. Typhimurium PhoP-regulated promoter GFP reporter, 4 h; at 50 µM; active compounds read high

inhibition, inactive:
CC(C)[C@H](NC(=O)OCc1ccccc1)C(=O)OCC(=O)NC1(C#N)CCCC1 10.7%
CC1CCC/C(=N\NC(=O)Nc2ccccc2)C1 (stereo not given) 2.46%
COc1ccc2cc(C(=O)C3CCCN(C(=O)c4cnn(C(C)C)c4)C3)ccc2c1 (stereo not given) 2.9%
CN(CC(=O)Nc1ccc(F)cc1)C(=O)c1cccc(S(=O)(=O)N2CCN(c3ccccc3)CC2)c1 -1.79%
CC(C)(C)CN1CCN(CCCc2ccccc2)C(CCO)C1 (stereo not given) -4.44%
CCc1cc(CNC(=O)CC2C(=O)NCCN2Cc2c(F)cccc2Cl)on1 (stereo not given) -1.45%
Oc1ccc(/C=N/NC(=S)Nc2cccnc2)c(O)c1 29.1%
Oc1ccc(/C=N/NC(=S)Nc2cccnc2)c(O)c1O 8.35%
CCn1c(CNC(=O)C2CCCCC2)cc2cc(C)ccc21 -0.55%
COc1ccc(C(=O)C2CCCN(C(=O)C3CCOCC3)C2)c(C)c1 (stereo not given) 4.46%
C[n+]1cn(Cc2cc(Cl)ccc2OC(F)F)c2ccccc21 -3.69%
CCCCCc1ccc(OCCCC[n+]2ccccc2)c(CCCCC)c1 3.64%
CCCCCc1ccc(OCCCC[n+]2ccc(C)cc2)c(CCCCC)c1 15.8%
CCCCCc1ccc(OCCCC[n+]2cccc(C)c2)c(CCCCC)c1 3.26%
O=C1CC(C(=O)Nc2ccccc2)N=C(N2CCCCC2)N1 (stereo not given) 0.85%
OCC[C@H]1C[C@@H](O)[C@H](O)[C@]2(CCCCO2)O1 -4.87%
O=C(Cn1cc(SCc2cccc(Cl)c2)c2ccccc21)N1CCOCC1 -8.83%
CC(C)c1ccc(C2NC(=S)NC3=C2C(=O)CCC3)cc1 (stereo not given) 1.24%
CCOC(=O)/C=c1\s/c(=C\c2ccc(C(F)(F)F)cc2)c(=O)n1CC(=O)NCc1ccco1 -2.01%
S=C(NC1CC2CCC1C2)N1CCN(c2cccc(Cl)c2)CC1 (stereo not given) -2.31%
CCOC(=O)c1cn(-c2nc(-c3ccc(Cl)cc3)cs2)c2c(F)c(N3CC(C)OC(C)C3)c(F)cc2c1=O (stereo not given) 10.3%
CCn1cc(C(=O)O)c(=O)c2cnc(N3CCN(C(=S)Nc4ccc(F)cc4)CC3)nc21 -3.34%
O=S(=O)(c1ccc(F)c(F)c1F)N1CCN(C(=S)NC2CC3CCC2C3)CC1 (stereo not given) -4.07%
CCn1cc(C(=O)O)c(=O)c2cnc(N3CCN(C(=S)Nc4ccccc4C(F)(F)F)CC3)nc21 3.15%
COC(=O)CC1C(=O)NCCN1C(=S)Nc1ccc(F)cc1 (stereo not given) 0.13%
Cc1c(-n2cc(C(=O)O)c(=O)c3cc(F)c(N4CCCC(O)C4)c(F)c32)c(=O)n(-c2ccccc2)n1C (stereo not given) 2.04%
Cn1c(SCC2CCCCC2)nnc1-c1ccncc1 7.51%
CC(NC(=O)c1cc2cc(F)ccc2[nH]1)c1ccccc1 (stereo not given) 5.36%
COc1ccc(Cl)cc1NC(=O)C/C(C)=N/NC(=O)COc1ccc(C)cc1 4.2%
Cc1ccc(C(=O)OC(C)C(=O)NC2CCCCC2C)cc1S(=O)(=O)N1CCOCC1 (stereo not given) -5.67%
CCCCC(=O)N1CCN(c2nc3ccc(OCC)cc3s2)CC1 10.3%
CN1CCc2c(sc(NC(=O)C3CCCN3S(=O)(=O)c3ccc(Cl)s3)c2C(N)=O)C1 (stereo not given) -7.52%
CCOc1ccc(N(CC(=O)NCCc2ccccc2)C(=O)c2csnn2)cc1 2.07%
Cc1ccc(-n2nc3ccc(N)cc3n2)cc1Cl 0.05%
O=C(O)COCC(=O)NCc1nc(-c2ccc(C(F)(F)F)cc2)no1 -3.89%
CC1c2ccsc2CCN1S(=O)(=O)c1ccccc1 (stereo not given) 5.29%
COc1cc2c(cc1OC)C(COc1ccc([N+](=O)[O-])cc1)NCC2 (stereo not given) 5.02%
CC1CCCN(C(=S)NCc2ccccc2)C1 (stereo not given) 4.83%
CC1CCN(c2c(NCC3CCC(C(=O)NCc4ccccc4)CC3)c(=O)c2=O)CC1 (stereo not given) -6.12%
Cc1ccc(CCNS(=O)(=O)c2cc(Br)cnc2N)cc1 1.18%
CC1CCCCC1NC(=O)C1CCN(C(=O)c2sccc2-n2cccc2)CC1 (stereo not given) 6.9%
COC(=O)COC(=O)c1ccc(O)cc1 -6.41%
Cc1ccc(-c2nc(CS(=O)(=O)CC(=O)N3CCc4ccccc4C3)c(C)o2)cc1 8.69%
COc1ccc(-c2n(CC(=O)OC3CC(C)CCC3C(C)C)c3ccccc3[n+]2C)cc1 (stereo not given) -3.97%
CC1CCC(C(C)C)C(OC(=O)Cn2c(-c3ccccc3)[n+](C)c3ccccc32)C1 (stereo not given) -8.38% and 13.1%
Cc1ccccc1OCc1n(CC(=O)OC2CC(C)CCC2C(C)C)c2ccccc2[n+]1C (stereo not given) 6.3%
Cc1cccc(OCc2n(CC(=O)OC3CC(C)CCC3C(C)C)c3ccccc3[n+]2C)c1 (stereo not given) 15.1%
CC1CCC(C(C)C)C(OC(=O)Cn2c(-c3ccc(Br)cc3)[n+](C)c3ccccc32)C1 (stereo not given) 10% and 1.48%
CC1CCC(C(C)C)C(OC(=O)Cn2c(-c3ccc(F)cc3)[n+](C)c3ccccc32)C1 (stereo not given) 4.57%
COc1cccc(N2CCN(C(=O)CN(C)S(=O)(=O)c3ccc4c(c3)c(=O)n(C)c(=O)n4C)CC2)c1 3.8%
CCN(CC)c1ccc(NC(=O)CCNC(=O)c2ccco2)cc1 17.8%
COc1ccc(CNC(=O)COC(=O)CCOc2ccc(C)cc2)cc1OC -1.68%
CN(Cc1cn(C)c2ccccc12)C(=S)Nc1cc(F)cc(F)c1 -1.37%
COc1ccc(CCN2CC(C(=O)NCCc3ccccc3)CC2=O)cc1OC (stereo not given) 6.87%
CCN1CCN(C(=O)c2cnn3c(C(F)F)cc(-c4ccc(C)cc4)nc23)CC1 7.14%
COc1ccc(S(=O)(=O)N2CC(C)N(C(=O)N(C)C)C2C)cc1 (stereo not given) -6.03%
COc1ccc(-n2cnnc2SCC(=O)Nc2ccccc2F)cc1 -6.73%
CCOc1ccccc1NC(=O)CSc1nnc(CNC(=O)c2c(F)cccc2Cl)o1 1.66%
COc1ccc(NC(=O)COc2ccc(/C=N/n3c(C)nnc3C)cc2OC)cc1 -10.3%
COC(=O)Nc1ccc(S(=O)(=O)N2CCCCCC2)cc1 -7.01%
Cc1ccc(C)c(N(CC(=O)NC(C)C)C(=O)CCC(=O)Nc2ccccn2)c1 -3.9%
COCC1=C(C(=O)OC(C)OC(=O)OC(C)C)N2C(=O)[C@@H](NC(=O)/C(=N\OC)c3csc(N)n3)[C@H]2SC1 (stereo not given in full) -12.3%
CO/N=C(\C(=O)N[C@@H]1C(=O)N2C(C(=O)O)=C(COC(N)=O)CS[C@H]12)c1ccco1 4.28%
O=S(=O)(N/N=C/c1ccc(N2CCOCC2)cc1)c1ccc(Br)cc1 -5.5%
Cc1nn2c(-c3ccccc3)ccnc2c1Br 0.66%
CCc1ccc(S(=O)(=O)/N=C2\C=CC(=O)c3ccccc32)cc1 3.04%
Cc1ccc(S(=O)(=O)/N=C2/C=C(Sc3ncn[nH]3)C(=O)c3ccccc32)c(C)c1 192%
CCc1ccc(S(=O)(=O)/N=C2\C=C(Nc3ccc(O)cc3)C(=O)c3ccccc32)cc1 15.4%
Cc1ccc(S(=O)(=O)/N=C2/C=C(C3C(=O)CC(C)(C)CC3=O)C(=O)c3ccccc32)cc1 8.77%
CCOC(=O)c1cn(Cc2ccccc2)c(C(=O)OC(C)(C)C)c1O 2.15%
CN(CC(=O)Nc1ccccc1Br)C(=O)c1ccc(COc2ccccc2)cc1 1.64%
O=C(O)c1cc2ccc3cccc4ccc(c1)c2c34 7.13%
Oc1cccc2cc3cccc(O)c3c(O)c12 5.42%
CC(=O)NC12CC3CC(C1)CC(C(=O)Nc1nccs1)(C3)C2 -6.86%
O=C(COc1ccc(Cl)cc1)Nc1ccc(C(=O)O)cc1NC(=O)COc1ccc(Cl)cc1 -0.41%
COc1cc(/C=C/C(=O)N(C)c2ccccc2C(=O)O)cc(OC)c1OC -9.48%
CC(C)(C)c1cc(NCCCn2ccnc2)n2ncc(-c3ccccc3)c2n1 -5.57%
CC(C)Nc1cc(C(C)(C)C)nc2c(-c3ccccc3)cnn12 1.4%
C[C@@H]1CN(Cc2nc(-c3cccs3)no2)C[C@H](C)O1 17.7%
COc1ccc(CC2NCCC3(O)CCCCC23)cc1 (stereo not given) -4.79%
CCOc1ccc(C(=O)Nc2ccc(C(=O)N3CCOCC3)cc2)c(OCC)c1 2.54%
CCCCC(CC)CNC(=O)C1CC=CCC1C(=O)O (stereo not given) -4.78%
Cc1cc2oc(C(=O)Nc3ccc(S(N)(=O)=O)cc3)c(C)c2cc1Cl 0.34%
COC(=O)c1ccc(Nc2c([N+](=O)[O-])ccc3nonc23)cc1 -2.08%
Cc1ccc(S(=O)(=O)N(C)C)cc1NC(=O)COC(=O)COc1ccc2c(c1)CCC2 -2.74%
Cc1cccc(Nc2nc3ccccc3s2)c1C 6.62%
Cc1cc(N2CCC(C)CC2)nc2cccc(O)c12 11.4%
Cc1cc(Nc2ccccc2)nc2cc(O)ccc12 60.3%
Cc1cc(Nc2ccccc2O)c2ccccc2n1 8.86%
CCOc1ccc(NC(=O)CSc2nc3cccnc3n2CCOC)cc1 8.6%
